# Test results taken from PubChem BioAssay (EPA / NIEHS).
# “And” between values parts separate entries of the source, which are not always exact repeats. Identical values can stand only once. Records with an inconclusive call do not appear. A structure can be active in one record and inactive in another. The source made the active and inactive calls. The calls were made as follows: active = hit-call score of the fitted dose curve at least 0.9, where 1 is the maximum; inconclusive = response in the unintended direction; inactive = score below 0.9.
# How the values were obtained:
# [1] = ATG_M_06_XSP2: Attagene TRANS-FACTORIAL Multi-Species (XSP2) HepG2 Assay for M06 Transcription Factor (Internal Marker) (AID 2283811);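 also: hits are increases in signal above the DMSO baseline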
# Method in brief: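 HepG2 cells transiently transfected with GAL4-UAS multiple reporter units, medium containing 3 nM 6-alpha-fluorotestosterone and 1.5 nM norgestrel; reporter mRNA measured 24 hours post-dosing by RT-PCR and capillary electrophoresis. Internal background marker, gain of signal vs DMSO.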
# [2] = tested on: turtle Estrogen Receptor (ERa), gene 101933533; experiment: ATG_trERa_XSP2: Attagene TRANS-FACTORIAL Multi-Species (XSP2) HepG2 Assay for turtle Estrogen Receptor (ERa) (AID 2283812);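 also: human HepG2 liver cells transiently expressing turtle ERa-Gal4 chimeric receptor; actives raise reporter signal above DMSO so AC50 reflects agonist activity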
# Method in brief: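 HepG2 cells transiently transfected with GAL4-UAS reporter units expressing turtle ERa-Gal4 chimera. Reporter mRNA measured after 24 h dosing by RT-PCR, fluorescent labelling and capillary electrophoresis; gain of signal fitted versus DMSO.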
# [3] = target: Estrogen receptor beta (Homo sapiens) (UniProt Q92731); experiment: ATG_hERb_XSP2: Attagene TRANS-FACTORIAL Multi-Species (XSP2) HepG2 Assay for human Estrogen Receptor (ERb) (AID 2283813);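 also: actives raise reporter mRNA above DMSO so AC50 reflects agonist induction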
# Method in brief: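 HepG2 cells transiently transfected with GAL4-UAS reporter units and chimeric human ERb-Gal4, 24 h exposure. Reporter mRNA quantified by RT-PCR with FAM labelling, HpaI digestion and capillary electrophoresis; gain of signal versus DMSO.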
# [4] = target: GAL4 Transcription Factor (Internal Marker), GAL4 (gene 855828) (UniProt P04386); experiment: ATG_GAL4_XSP2: Attagene TRANS-FACTORIAL Multi-Species (XSP2) HepG2 Assay for GAL4 Transcription Factor (Internal Marker) (AID 2283814);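 also: GAL4 reporter mRNA background control in MRTU transfected cells not a receptor target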
# Method in brief: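 HepG2 cells transiently transfected with GAL4-UAS reporter units, stimulated with 3 nM 6-alpha-fluorotestosterone plus 1.5 nM norgestrel, dosed 24 h. Reporter mRNA by RT-PCR/capillary electrophoresis; gain-of-signal fit versus DMSO, background control.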
# [5] = tested on: turtle Androgen Receptor (AR), gene 101947425; experiment: ATG_trAR_XSP2: Attagene TRANS-FACTORIAL Multi-Species (XSP2) HepG2 Assay for turtle Androgen Receptor (AR) (AID 2283815);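 as to AC50: potency for gain of reporter signal meaning activation above DMSO baseline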
# Method in brief: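 HepG2 cells transiently transfected with GAL4-UAS reporter units for chimeric NR-Gal4 receptors; 24 h dosing in presence of 3 nM 6-alpha-fluorotestosterone and 1.5 nM norgestrel. Reporter mRNA by RT-PCR and capillary electrophoresis, gain of signal versus DMSO.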
# [6] = target: zebrafish Estrogen Receptor (ER1), esr1 (gene 259252) (UniProt P57717); experiment: ATG_zfER1_XSP2: Attagene TRANS-FACTORIAL Multi-Species (XSP2) HepG2 Assay for zebrafish Estrogen Receptor (ER1) (AID 2283816)
# Method in brief: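 HepG2 cells transiently transfected with a GAL4-UAS reporter and a chimeric zebrafish ER1-Gal4 construct, dosed 24 h. Reporter mRNA quantified by RT-PCR, labelling, HpaI digestion and capillary electrophoresis, relative to DMSO.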
# [7] = target: chicken Estrogen Receptor (ERa), ESR1 (gene 396099) (UniProt P06212); experiment: ATG_chERa_XSP2: Attagene TRANS-FACTORIAL Multi-Species (XSP2) HepG2 Assay for chicken Estrogen Receptor (ERa) (AID 2283817);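 also: actives raise reporter signal above DMSO so AC50 reflects ER activation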
# Method in brief: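 Transiently transfected HepG2 cells expressing chimeric chicken ERa-GAL4 reporter units, dosed 24 h with 3 nM 6-alpha-fluorotestosterone and 1.5 nM norgestrel present. Reporter mRNA measured by RT-PCR and capillary electrophoresis; gain-of-signal fitted relative to DMSO.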
# [8] = tested on: zebrafish Estrogen Receptor (ER2a), gene 317734; experiment: ATG_zfER2a_XSP2: Attagene TRANS-FACTORIAL Multi-Species (XSP2) HepG2 Assay for zebrafish Estrogen Receptor (ER2a) (AID 2283818);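 also: hits raise reporter mRNA so AC50 reflects activation of zebrafish ER2a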
# Method in brief: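 HepG2 cells transiently transfected with GAL4-UAS reporter units and chimeric zebrafish ER2a-Gal4, exposed 24 h; medium contains 3 nM 6-alpha-fluorotestosterone and 1.5 nM norgestrel. Reporter mRNA quantified by RT-PCR, HpaI digestion, capillary electrophoresis; gain versus DMSO.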
# [9] = tested on: chicken Androgen Receptor (AR), gene 422165; experiment: ATG_chAR_XSP2: Attagene TRANS-FACTORIAL Multi-Species (XSP2) HepG2 Assay for chicken Androgen Receptor (AR) (AID 2283819);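 also: hits raise reporter mRNA above DMSO so potency is for activation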
# Method in brief: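 HepG2 cells transiently transfected with chicken AR–GAL4 chimeric reporter constructs, stimulated with 3 nM 6-alpha-fluorotestosterone plus 1.5 nM norgestrel, dosed 24 h. Reporter mRNA quantified by RT-PCR and capillary electrophoresis; gain of signal fitted versus DMSO.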
# [10] = tested on: frog Estrogen Receptor (ER), gene 398734; experiment: ATG_frER1_XSP2: Attagene TRANS-FACTORIAL Multi-Species (XSP2) HepG2 Assay for frog Estrogen Receptor (ER) (AID 2283821);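 also: hits raise reporter mRNA above DMSO baseline so potency means agonist or activator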
# Method in brief: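 HepG2 cells transiently transfected with GAL4-UAS reporter units expressing a chimeric frog ER-Gal4 protein; 24 h exposure. Reporter mRNA quantified by RT-PCR, fluorescent labelling and capillary electrophoresis; gain of signal fitted against DMSO baseline.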
# [11] = ATG_M_61_XSP1: Attagene TRANS-FACTORIAL Multi-Species (XSP1) HepG2 Assay for M61 Transcription Factor (Internal Marker) (AID 2283797)
# Method in brief: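 HepG2 cells transiently transfected with multiplexed GAL4-driven reporter units, dosed 24 h with 3 nM 6-alpha-fluorotestosterone present. Reporter mRNA quantified by RT-PCR, 6-FAM labelling, HpaI digestion and capillary electrophoresis; internal-marker background control, gain of signal versus DMSO.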
# [12] = target: Peroxisome proliferator-activated receptor gamma (Homo sapiens) (UniProt P37231); experiment: ATG_hPPARg_XSP1: Attagene TRANS-FACTORIAL Multi-Species (XSP1) HepG2 Assay for human Peroxisome Proliferator-activated Receptor gamma (PPARg) (AID 2283800)
# Method in brief: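 HepG2 cells transiently transfected with GAL4-UAS reporter units carrying chimeric NR-Gal4 proteins; 3 nM 6-alpha-fluorotestosterone present. After 24 h dosing, reporter mRNA quantified by RT-PCR and capillary electrophoresis; gain of signal relative to DMSO.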
# [13] = tested on: zebrafish Peroxisome Proliferator-activated Receptor gamma (PPARg), gene 557037; experiment: ATG_zfPPARg_XSP1: Attagene TRANS-FACTORIAL Multi-Species (XSP1) HepG2 Assay for zebrafish Peroxisome Proliferator-activated Receptor gamma (PPARg) (AID 2283801)
# Method in brief: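 HepG2 cells transiently transfected with GAL4-UAS reporter units including a zebrafish PPARg–GAL4 chimera, dosed 24 h with 3 nM 6-alpha-fluorotestosterone present. Reporter mRNA quantified by RT-PCR, FAM labelling, HpaI digestion and capillary electrophoresis; induction versus DMSO.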
# [14] = target: Nuclear receptor subfamily 1 group I member 2 (Mus musculus) (UniProt O54915); experiment: ATG_mPXR_XSP1: Attagene TRANS-FACTORIAL Multi-Species (XSP1) HepG2 Assay for mouse Pregnane X Receptor (PXR) (AID 2283803)
# Method in brief: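 Transiently transfected HepG2 cells expressing a receptor-Gal4 chimera drive a GAL4-UAS reporter; 3 nM 6-alpha-fluorotestosterone included. Reporter mRNA read 24 h post-dose by RT-PCR and capillary electrophoresis; gain of signal relative to DMSO.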
# [15] = target: human Thyroid hormone Receptor alpha (TRa), THRA (gene 7067) (UniProt P10827); experiment: ATG_hTRa_XSP1: Attagene TRANS-FACTORIAL Multi-Species (XSP1) HepG2 Assay for human Thyroid hormone Receptor alpha (TRa) (AID 2283805)
# Method in brief: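 HepG2 cells transiently transfected with GAL4-UAS reporter units expressing chimeric NR-Gal4 proteins, dosed 24 hours with 3 nM 6-alpha-fluorotestosterone present. Reporter mRNA measured by RT-PCR and capillary electrophoresis; gain of signal fitted versus DMSO.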
# [16] = target: zebrafish Thyroid Hormone Receptor alpha (TRa), thraa (gene 30670) (UniProt Q98867); experiment: ATG_zfTRa_XSP1: Attagene TRANS-FACTORIAL Multi-Species (XSP1) HepG2 Assay for zebrafish Thyroid Hormone Receptor alpha (TRa) (AID 2283807)
# Method in brief: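 HepG2 cells transiently transfected with GAL4-UAS reporter units including a zebrafish TRa–Gal4 chimera, dosed 24 h with 3 nM 6-alpha-fluorotestosterone present. Reporter mRNA quantified by RT-PCR and capillary electrophoresis; gain versus DMSO.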
# [17] = target: human Thyroid hormone Receptor beta (TRb), THRB (gene 7068) (UniProt P10828); experiment: ATG_hTRb_XSP1: Attagene TRANS-FACTORIAL Multi-Species (XSP1) HepG2 Assay for human Thyroid hormone Receptor beta (TRb) (AID 2283808)
# Method in brief: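 HepG2 cells transiently transfected with reporter units driving GAL4-UAS reporters for chimeric NR-Gal4 proteins; 24 h chemical exposure with 3 nM 6-alpha-fluorotestosterone present. Reporter mRNA quantified by RT-PCR and capillary electrophoresis, gain of signal versus DMSO.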
# [18] = target: zebrafish Thyroid Hormone Receptor beta (TRb), thrb (gene 30607) (UniProt Q9PVE4); experiment: ATG_zfTRb_XSP1: Attagene TRANS-FACTORIAL Multi-Species (XSP1) HepG2 Assay for zebrafish Thyroid Hormone Receptor beta (TRb) (AID 2283809)
# Method in brief: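 HepG2 cells transiently transfected with multiplexed GAL4-UAS reporter units expressing chimeric zebrafish TRb–Gal4. Dosed 24 h with 3 nM 6-alpha-fluorotestosterone present; reporter mRNA measured by RT-PCR, HpaI digestion and capillary electrophoresis; gain of signal versus DMSO.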
# [19] = ATG_XTT_Cytotoxicity_XSP1: Cytotoxicity Assessment in the Attagene TRANS-FACTORIAL Multi-Species (XSP1) HepG2 Assay (AID 2283810)
# Method in brief: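 XTT viability readout taken at 24 hours post-dosing in HepG2 liver cells co-treated with 3 nM 6-alpha-fluorotestosterone. Signal loss relative to DMSO controls reflects cytotoxicity.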
# [20] = tested on: turtle Thyroid Hormone Receptor, alpha (TRa), gene 101949057; experiment: ATG_trTRa_XSP1: Attagene TRANS-FACTORIAL Multi-Species (XSP1) HepG2 Assay for turtle Thyroid Hormone Receptor, alpha (TRa) (AID 2283806)
# Method in brief: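 HepG2 cells transiently transfected with GAL4-UAS reporter units and chimeric receptor-Gal4 constructs, with 3 nM 6-alpha-fluorotestosterone present. Reporter mRNA was quantified 24 h after dosing by RT-PCR, 6-FAM labelling and capillary electrophoresis; gain of signal versus DMSO.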
# Sequence of GAL4 Transcription Factor (Internal Marker), GAL4 (gene 855828) (P04386 whole entry, looked up, the tested form may be a part): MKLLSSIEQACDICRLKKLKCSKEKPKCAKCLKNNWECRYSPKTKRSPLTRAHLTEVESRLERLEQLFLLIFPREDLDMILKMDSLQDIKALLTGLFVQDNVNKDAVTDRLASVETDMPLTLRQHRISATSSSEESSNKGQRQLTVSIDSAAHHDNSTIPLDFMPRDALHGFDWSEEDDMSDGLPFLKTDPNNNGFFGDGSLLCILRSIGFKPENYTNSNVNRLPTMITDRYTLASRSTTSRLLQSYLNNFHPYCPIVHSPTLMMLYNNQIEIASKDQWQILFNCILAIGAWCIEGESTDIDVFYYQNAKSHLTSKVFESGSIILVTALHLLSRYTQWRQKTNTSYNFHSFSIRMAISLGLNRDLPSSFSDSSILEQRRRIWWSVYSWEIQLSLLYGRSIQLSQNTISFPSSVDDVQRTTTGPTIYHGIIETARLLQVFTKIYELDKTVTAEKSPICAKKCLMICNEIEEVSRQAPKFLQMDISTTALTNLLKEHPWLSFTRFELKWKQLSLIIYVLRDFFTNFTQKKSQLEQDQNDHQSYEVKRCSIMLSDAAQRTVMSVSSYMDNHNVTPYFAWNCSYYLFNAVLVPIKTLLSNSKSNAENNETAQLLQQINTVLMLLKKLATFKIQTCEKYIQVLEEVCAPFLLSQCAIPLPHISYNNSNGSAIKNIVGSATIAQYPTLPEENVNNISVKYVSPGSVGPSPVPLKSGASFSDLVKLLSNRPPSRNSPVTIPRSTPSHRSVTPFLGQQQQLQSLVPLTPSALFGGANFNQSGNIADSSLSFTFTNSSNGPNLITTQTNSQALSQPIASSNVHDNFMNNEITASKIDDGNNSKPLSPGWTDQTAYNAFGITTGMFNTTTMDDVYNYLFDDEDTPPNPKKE
# Sequence of chicken Estrogen Receptor (ERa), ESR1 (gene 396099) (P06212 whole entry, looked up, the tested form may be a part): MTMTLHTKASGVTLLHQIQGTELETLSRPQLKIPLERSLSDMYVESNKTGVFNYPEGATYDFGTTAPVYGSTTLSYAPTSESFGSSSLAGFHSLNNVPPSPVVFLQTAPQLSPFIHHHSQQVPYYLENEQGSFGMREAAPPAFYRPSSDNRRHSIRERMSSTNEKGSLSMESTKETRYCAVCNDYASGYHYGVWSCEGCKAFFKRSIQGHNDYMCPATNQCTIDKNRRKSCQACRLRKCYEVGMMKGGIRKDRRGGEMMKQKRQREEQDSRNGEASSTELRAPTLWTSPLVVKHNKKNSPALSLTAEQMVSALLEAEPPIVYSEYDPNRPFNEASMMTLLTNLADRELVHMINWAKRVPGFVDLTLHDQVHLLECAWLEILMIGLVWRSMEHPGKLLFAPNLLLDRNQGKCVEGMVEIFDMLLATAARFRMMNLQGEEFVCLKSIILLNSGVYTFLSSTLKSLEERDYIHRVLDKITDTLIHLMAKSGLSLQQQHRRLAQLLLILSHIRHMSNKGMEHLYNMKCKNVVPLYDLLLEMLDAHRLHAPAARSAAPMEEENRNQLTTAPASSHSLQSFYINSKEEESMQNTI
# Sequence of zebrafish Estrogen Receptor (ER1), esr1 (gene 259252) (P57717 whole entry, looked up, the tested form may be a part): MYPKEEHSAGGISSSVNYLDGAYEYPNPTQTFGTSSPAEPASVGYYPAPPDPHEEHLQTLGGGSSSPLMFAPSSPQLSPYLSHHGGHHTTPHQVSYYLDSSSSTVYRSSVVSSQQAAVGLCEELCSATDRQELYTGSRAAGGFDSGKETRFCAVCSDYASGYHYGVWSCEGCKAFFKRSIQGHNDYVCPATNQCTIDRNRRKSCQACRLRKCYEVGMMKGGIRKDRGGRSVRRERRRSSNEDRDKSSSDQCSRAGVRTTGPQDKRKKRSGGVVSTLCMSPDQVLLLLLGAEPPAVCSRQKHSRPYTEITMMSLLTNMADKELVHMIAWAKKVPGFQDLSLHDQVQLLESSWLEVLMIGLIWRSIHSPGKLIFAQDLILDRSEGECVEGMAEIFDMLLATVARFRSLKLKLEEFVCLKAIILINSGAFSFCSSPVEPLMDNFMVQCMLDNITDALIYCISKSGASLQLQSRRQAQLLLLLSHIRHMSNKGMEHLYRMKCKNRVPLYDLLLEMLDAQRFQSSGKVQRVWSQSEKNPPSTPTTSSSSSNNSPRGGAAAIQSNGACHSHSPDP
# Sequence of Peroxisome proliferator-activated receptor gamma (Homo sapiens) (P37231 whole entry, looked up, the tested form may be a part): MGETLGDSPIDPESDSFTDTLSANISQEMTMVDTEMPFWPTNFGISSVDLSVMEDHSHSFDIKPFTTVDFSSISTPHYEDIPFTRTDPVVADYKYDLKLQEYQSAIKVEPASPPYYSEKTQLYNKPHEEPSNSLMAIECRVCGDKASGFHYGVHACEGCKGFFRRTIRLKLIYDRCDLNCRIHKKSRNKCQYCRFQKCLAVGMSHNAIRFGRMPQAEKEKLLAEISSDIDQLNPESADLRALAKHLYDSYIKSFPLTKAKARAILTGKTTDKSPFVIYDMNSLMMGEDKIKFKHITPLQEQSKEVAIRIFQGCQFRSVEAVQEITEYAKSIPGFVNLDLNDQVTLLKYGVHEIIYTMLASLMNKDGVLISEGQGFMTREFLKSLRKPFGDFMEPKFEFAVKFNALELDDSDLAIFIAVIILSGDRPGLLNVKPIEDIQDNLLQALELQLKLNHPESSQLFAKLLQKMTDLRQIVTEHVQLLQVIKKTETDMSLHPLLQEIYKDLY
# Sequence of Estrogen receptor beta (Homo sapiens) (Q92731 whole entry, looked up, the tested form may be a part): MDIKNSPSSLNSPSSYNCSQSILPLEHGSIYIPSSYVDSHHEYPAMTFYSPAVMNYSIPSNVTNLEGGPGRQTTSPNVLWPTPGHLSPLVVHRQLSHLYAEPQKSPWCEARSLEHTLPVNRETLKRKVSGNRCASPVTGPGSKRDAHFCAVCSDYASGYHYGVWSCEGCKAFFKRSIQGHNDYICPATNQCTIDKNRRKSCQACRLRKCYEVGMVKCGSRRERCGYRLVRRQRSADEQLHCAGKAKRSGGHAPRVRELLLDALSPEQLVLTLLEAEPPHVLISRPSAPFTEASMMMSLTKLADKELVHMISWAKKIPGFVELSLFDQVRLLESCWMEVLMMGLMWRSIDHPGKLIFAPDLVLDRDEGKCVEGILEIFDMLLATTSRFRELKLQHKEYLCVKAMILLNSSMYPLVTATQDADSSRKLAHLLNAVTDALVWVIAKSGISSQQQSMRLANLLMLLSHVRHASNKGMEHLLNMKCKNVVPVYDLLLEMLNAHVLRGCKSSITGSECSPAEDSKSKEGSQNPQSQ
# Sequence of zebrafish Thyroid Hormone Receptor beta (TRb), thrb (gene 30607) (Q9PVE4 whole entry, looked up, the tested form may be a part): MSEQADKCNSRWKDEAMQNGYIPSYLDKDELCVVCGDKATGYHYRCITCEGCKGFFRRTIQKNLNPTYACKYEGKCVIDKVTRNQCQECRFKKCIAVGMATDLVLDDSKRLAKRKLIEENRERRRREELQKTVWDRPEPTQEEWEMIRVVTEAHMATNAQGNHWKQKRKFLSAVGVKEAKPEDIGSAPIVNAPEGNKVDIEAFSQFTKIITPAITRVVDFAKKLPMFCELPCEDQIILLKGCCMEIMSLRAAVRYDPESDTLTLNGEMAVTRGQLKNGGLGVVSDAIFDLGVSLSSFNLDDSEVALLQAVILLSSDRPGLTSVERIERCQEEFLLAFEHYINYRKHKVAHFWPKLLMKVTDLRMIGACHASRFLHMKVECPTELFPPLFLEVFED
# Sequence of zebrafish Thyroid Hormone Receptor alpha (TRa), thraa (gene 30670) (Q98867 whole entry, looked up, the tested form may be a part): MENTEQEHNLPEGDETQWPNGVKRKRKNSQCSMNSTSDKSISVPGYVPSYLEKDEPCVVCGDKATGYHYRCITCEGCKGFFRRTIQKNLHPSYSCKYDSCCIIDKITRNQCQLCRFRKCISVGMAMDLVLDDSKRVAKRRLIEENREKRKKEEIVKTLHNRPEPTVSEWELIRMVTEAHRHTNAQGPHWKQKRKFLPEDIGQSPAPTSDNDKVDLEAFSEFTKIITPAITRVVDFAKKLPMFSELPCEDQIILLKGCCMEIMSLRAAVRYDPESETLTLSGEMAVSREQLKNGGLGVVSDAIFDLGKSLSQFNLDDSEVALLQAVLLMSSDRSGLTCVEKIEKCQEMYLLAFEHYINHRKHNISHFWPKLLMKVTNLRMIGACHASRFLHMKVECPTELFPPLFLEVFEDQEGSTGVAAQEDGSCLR
# Sequence of human Thyroid hormone Receptor beta (TRb), THRB (gene 7068) (P10828 whole entry, looked up, the tested form may be a part): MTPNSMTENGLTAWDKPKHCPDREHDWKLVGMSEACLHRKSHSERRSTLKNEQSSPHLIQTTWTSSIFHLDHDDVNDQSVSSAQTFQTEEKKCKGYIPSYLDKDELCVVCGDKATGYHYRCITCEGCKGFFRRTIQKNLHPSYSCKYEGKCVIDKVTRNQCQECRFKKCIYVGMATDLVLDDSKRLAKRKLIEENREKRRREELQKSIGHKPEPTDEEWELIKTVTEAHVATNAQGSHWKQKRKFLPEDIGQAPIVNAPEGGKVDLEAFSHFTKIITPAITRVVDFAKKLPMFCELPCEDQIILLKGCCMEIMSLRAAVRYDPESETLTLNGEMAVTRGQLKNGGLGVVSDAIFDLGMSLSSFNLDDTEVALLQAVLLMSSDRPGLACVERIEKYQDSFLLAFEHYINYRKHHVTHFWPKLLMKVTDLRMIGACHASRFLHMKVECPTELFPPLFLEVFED
# Sequence of human Thyroid hormone Receptor alpha (TRa), THRA (gene 7067) (P10827 whole entry, looked up, the tested form may be a part): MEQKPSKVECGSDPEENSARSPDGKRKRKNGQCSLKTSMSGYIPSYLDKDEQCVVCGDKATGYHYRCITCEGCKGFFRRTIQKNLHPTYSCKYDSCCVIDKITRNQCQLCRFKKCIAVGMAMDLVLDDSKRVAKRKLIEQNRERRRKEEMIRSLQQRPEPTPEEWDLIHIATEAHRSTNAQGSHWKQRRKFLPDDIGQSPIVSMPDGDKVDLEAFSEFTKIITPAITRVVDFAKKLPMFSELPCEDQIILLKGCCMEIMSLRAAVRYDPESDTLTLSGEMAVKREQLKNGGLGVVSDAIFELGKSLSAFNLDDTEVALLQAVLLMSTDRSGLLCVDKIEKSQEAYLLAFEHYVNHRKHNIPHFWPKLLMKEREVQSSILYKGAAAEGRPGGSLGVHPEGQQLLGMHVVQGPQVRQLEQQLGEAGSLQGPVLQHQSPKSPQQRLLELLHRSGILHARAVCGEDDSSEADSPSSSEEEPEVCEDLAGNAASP
structure (smiles),measurement,setting,value
CCCCCCCCOC(=O)c1ccc(O)cc1,outcome,[1],inactive
same,AC50,[2],17.1 µM (active) and 1.5 µM (active)
same,outcome,[3],inactive
same,AC50,[4],49.4 µM (active)
same,AC50,[5],33.4 µM (active)
same,outcome,[5],inactive
same,outcome,[6],inactive
same,AC50,[7],18 µM (active) and 788 nM (active)
same,AC50,[8],11 µM (active) and 3.51 µM (active)
same,AC50,[9],33.4 µM (active)
same,outcome,[9],inactive
same,AC50,[10],20.9 µM (active) and 2.94 µM (active)
CC(C)(C)c1ccc(S)cc1,outcome,[1],inactive
same,outcome,[2],inactive
same,outcome,[4],inactive
same,outcome,[5],inactive
same,outcome,[6],inactive
same,outcome,[7],inactive
same,AC50,[8],100 µM (active)
same,outcome,[9],inactive
same,outcome,[10],inactive
CCCCCC(=O)O[C@]1(C(C)=O)CC[C@H]2[C@@H]3CCC4=CC(=O)CC[C@]4(C)[C@H]3CC[C@@]21C,outcome,[1],inactive
same,outcome,[4],inactive
same,outcome,[6],inactive
same,AC50,[8],172 µM (active)
same,outcome,[10],inactive
CC/C(=C(\c1ccccc1)c1ccc(OCCN(C)C)cc1)c1ccccc1,outcome,[11],inactive
same,outcome,[12],inactive
same,outcome,[13],inactive
same,outcome,[14],inactive
same,outcome,[15],inactive
same,outcome,[16],inactive
same,outcome,[17],inactive
same,outcome,[18],inactive
same,AC50,[19],26.1 µM (active)
same,outcome,[1],inactive
same,outcome,[8],inactive
same,outcome,[10],inactive
C#C[C@]1(O)CC[C@H]2[C@@H]3CCc4cc(O)ccc4[C@H]3CC[C@@]21C,outcome,[11],inactive
same,outcome,[12],inactive
same,outcome,[15],inactive
same,outcome,[20],inactive
same,outcome,[16],inactive
same,outcome,[17],inactive
same,outcome,[18],inactive
same,outcome,[19],inactive
same,outcome,[1],inactive
same,AC50,[2],0.0694 nM (active)
same,AC50,[6],2.55 nM (active)
same,AC50,[8],4.88e-05 µM (active)
O=c1cc(-c2ccc(O)cc2)oc2cc(O)cc(O)c12,AC50,[2],1510 nM (active)
same,outcome,[2],inactive
same,AC50,[6],2.58 µM (active) and 764 nM (active)
same,AC50,[7],1.67 µM (active) and 768 nM (active)
same,AC50,[8],1.1 µM (active) and 677 nM (active)
same,AC50,[10],767 nM (active)
same,outcome,[10],inactive
